# Assay results published in PubChem BioAssay AID1159580 (chemical genetic matrix, 2015).
# In all, about 5,500 compounds went through this assay and about 2,000 (36%) were called active. Another 18% or so got no clear call; they are omitted. Some of the results follow. A number with no mark means an inactive call. Rule as the data show it: active = normalized growth mostly below about 0.91 (no sharp cut-off); inconclusive = no clear call, values can overlap the other calls; inactive = mostly above about 0.92.
# Assay: chemical genetic growth profiling, strain panel (AID 1159580);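 also: tested at 20 µM; growth read once vehicle control cultures reached saturation at 30 °C; 1 = growth at the plate median or of vehicle wells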
# Conditions: S. cerevisiae deletion strains, growth OD
structure (smiles),measurement,setting,value
COc1cc2c(cc1-c1coc3c4c(c(OC)cc3c1=O)OC(C)(C)C=C4)OCO2,normalized growth,"locus YAL013W, strain DEP1, stronger effect = lower value",0.934
same,normalized growth,"locus YAL021C, strain ccr4, stronger effect = lower value",0.993
same,normalized growth,"locus YAL026C, strain drs2, stronger effect = lower value",1.03
same,normalized growth,"locus YAL030W, strain snc1, stronger effect = lower value",1.03
same,normalized growth,"locus YBL061C, strain skt5, stronger effect = lower value",1.02
same,normalized growth,"locus YBR009C, strain hhf1, stronger effect = lower value",0.95
same,normalized growth,"locus YBR021W, strain FUR4, stronger effect = lower value",1.05
same,normalized growth,"locus YBR023C, strain chs3, stronger effect = lower value",0.971
same,normalized growth,"locus YBR171W, strain sec66, stronger effect = lower value",1.03
same,normalized growth,"locus YBR229C, strain ROT2, stronger effect = lower value",0.994
same,normalized growth,"locus YBR231C, strain swc5, stronger effect = lower value",1.04
same,normalized growth,"locus YBR279W, strain paf1, stronger effect = lower value",0.985
same,normalized growth,"locus YCL011C, strain gbp2, stronger effect = lower value",1
same,normalized growth,"locus YCL016C, strain dcc1, stronger effect = lower value",0.982
same,normalized growth,"locus YCL029C, strain bik1, stronger effect = lower value",0.985
same,normalized growth,"locus YCL061C, strain MRC1, stronger effect = lower value",1.01
same,normalized growth,"locus YCL069W, strain vba3, stronger effect = lower value",1.05
same,normalized growth,"locus YCR088W, strain abp1, stronger effect = lower value",1.05
same,normalized growth,"locus YDL005C, strain med2, stronger effect = lower value",1.04
same,normalized growth,"locus YDL035C, strain GPR1, stronger effect = lower value",0.998
same,normalized growth,"locus YDL040C, strain nat1, stronger effect = lower value",1.02
same,normalized growth,"locus YDL074C, strain BRE1, stronger effect = lower value",0.902
same,normalized growth,"locus YDL101C, strain DUN1, stronger effect = lower value",0.95
same,normalized growth,"locus YDL134C, strain PPH21, stronger effect = lower value",0.907
same,normalized growth,"locus YDL185W, strain tfp1, stronger effect = lower value",1.01
same,normalized growth,"locus YDL192W, strain arf1, stronger effect = lower value",0.966
same,normalized growth,"locus YDR001C, strain nth1, stronger effect = lower value",1.04
same,normalized growth,"locus YDR069C, strain doa4, stronger effect = lower value",1.04
same,normalized growth,"locus YDR101C, strain arx1, stronger effect = lower value",1
same,normalized growth,"locus YDR137W, strain rgp1, stronger effect = lower value",0.654 (active)
same,normalized growth,"locus YDR159W, strain sac3, stronger effect = lower value",0.981
same,normalized growth,"locus YDR162C, strain NBP2, stronger effect = lower value",0.884
same,normalized growth,"locus YDR195W, strain ref2",1.18 [resistant] (active)
same,normalized growth,"locus YDR297W, strain sur2, stronger effect = lower value",1.02
same,normalized growth,"locus YDR318W, strain mcm21, stronger effect = lower value",0.964
same,normalized growth,"locus YDR334W, strain swr1, stronger effect = lower value",1.04
same,normalized growth,"locus YDR335W, strain msn5, stronger effect = lower value",1.03
same,normalized growth,"locus YDR388W, stronger effect = lower value",0.986
same,normalized growth,"locus YDR392W, strain spt3, stronger effect = lower value",0.295 (active)
same,normalized growth,"locus YDR502C, strain sam2, stronger effect = lower value",0.97
same,normalized growth,"locus YEL003W, strain gim4, stronger effect = lower value",1.02
same,normalized growth,"locus YEL037C, strain rad23, stronger effect = lower value",1.04
same,normalized growth,"locus YEL061C, strain CIN8 (second series), stronger effect = lower value",1.04
same,normalized growth,"locus YER015W, strain faa2, stronger effect = lower value",0.991
same,normalized growth,"locus YER016W, strain bim1, stronger effect = lower value",1.03
same,normalized growth,"locus YER110C, stronger effect = lower value",0.994
same,normalized growth,"locus YER111C, strain swi4, stronger effect = lower value",0.994
same,normalized growth,"locus YER155C, strain BEM2 (second series), stronger effect = lower value",0.926
same,normalized growth,"locus YER155C, strain BEM2, stronger effect = lower value",0.988
same,normalized growth,"locus YER167W, strain BCK2, stronger effect = lower value",1.01
same,normalized growth,"locus YFR010W, strain ubp6, stronger effect = lower value",1.07
same,normalized growth,"locus YGL078C, strain dbp3, stronger effect = lower value",0.983
same,normalized growth,"locus YGL086W, strain mad1, stronger effect = lower value",0.959
same,normalized growth,"locus YGL167C, strain pmr1, stronger effect = lower value",1.02
same,normalized growth,"locus YGL173C, strain kem1, stronger effect = lower value",1
same,normalized growth,"locus YGL227W, strain vid30, stronger effect = lower value",1.08
same,normalized growth,"locus YGL240W, strain doc1, stronger effect = lower value",0.984
same,normalized growth,"locus YGL248W, strain PDE1, stronger effect = lower value",0.929
same,normalized growth,"locus YGL253W, strain hxk2, stronger effect = lower value",1.01
same,normalized growth,"locus YGR135W, strain pre9, stronger effect = lower value",0.916
same,normalized growth,"locus YGR252W, strain gcn5, stronger effect = lower value",0.863
same,normalized growth,"locus YHR013C, strain ard1, stronger effect = lower value",0.991
same,normalized growth,"locus YHR027C, strain rpn1, stronger effect = lower value",1.03
same,normalized growth,"locus YHR030C, strain SLT2, stronger effect = lower value",0.968
same,normalized growth,"locus YHR079C, strain IRE1 (second series), stronger effect = lower value",0.995
same,normalized growth,"locus YHR094C, strain hxt1, stronger effect = lower value",1
same,normalized growth,"locus YHR129C, strain ARP1, stronger effect = lower value",0.959
same,normalized growth,"locus YHR142W, strain chs7, stronger effect = lower value",0.976
same,normalized growth,"locus YHR200W, strain rpn10, stronger effect = lower value",0.957
same,normalized growth,"locus YIL066C, strain RNR3, stronger effect = lower value",0.991
same,normalized growth,"locus YIL073C, strain SPO22, stronger effect = lower value",0.919
same,normalized growth,"locus YIL125W, strain kgd1, stronger effect = lower value",0.982
same,normalized growth,"locus YIR030C, strain dcg1, stronger effect = lower value",1
same,normalized growth,"locus YJL092W, strain hpr5, stronger effect = lower value",1.04
same,normalized growth,"locus YJL095W, strain BCK1 (second series), stronger effect = lower value",0.974
same,normalized growth,"locus YJL095W, strain BCK1, stronger effect = lower value",0.809
same,normalized growth,"locus YJL115W, strain asf1, stronger effect = lower value",1.04
same,normalized growth,"locus YJL129C, strain trk1, stronger effect = lower value",1.03
same,normalized growth,"locus YJL134W, strain LCB3, stronger effect = lower value",1
same,normalized growth,"locus YJL154C, strain vps35, stronger effect = lower value",1.04
same,normalized growth,"locus YJL164C, strain tpk1, stronger effect = lower value",0.968
same,normalized growth,"locus YJL166W, strain qcr8, stronger effect = lower value",0.933
same,normalized growth,"locus YJL168C, strain set2, stronger effect = lower value",0.985
same,normalized growth,"locus YJL187C, strain SWE1 (second series), stronger effect = lower value",0.938
same,normalized growth,"locus YKL009W, strain mrt4, stronger effect = lower value",1.01
same,normalized growth,"locus YKL068W, stronger effect = lower value",1
same,normalized growth,"locus YKL085W, strain MDH1 (second series), stronger effect = lower value",1
same,normalized growth,"locus YKL085W, strain MDH1, stronger effect = lower value",1
same,normalized growth,"locus YKL160W, strain elf1, stronger effect = lower value",0.927
same,normalized growth,"locus YKR001C, strain vps1, stronger effect = lower value",0.937
same,normalized growth,"locus YKR026C, strain gcn3, stronger effect = lower value",1.06
same,normalized growth,"locus YKR091W, strain srl3, stronger effect = lower value",1.02
same,normalized growth,"locus YLL001W, strain dnm1, stronger effect = lower value",1.01
same,normalized growth,"locus YLL026W, stronger effect = lower value",1.04
same,normalized growth,"locus YLL041C, strain sdh2, stronger effect = lower value",1.03
same,normalized growth,"locus YLR027C, strain aat2, stronger effect = lower value",0.992
same,normalized growth,"locus YLR039C, strain RIC1, stronger effect = lower value",0.788
same,normalized growth,"locus YLR058C, strain SHM2, stronger effect = lower value",0.984
same,normalized growth,"locus YLR102C, strain apc9, stronger effect = lower value",0.997
same,normalized growth,"locus YLR221C, strain rsa3, stronger effect = lower value",1.01
same,normalized growth,"locus YLR258W, strain gsy2, stronger effect = lower value",0.978
same,normalized growth,"locus YLR262C, strain YPT6 (second series), stronger effect = lower value",0.681 (active)
same,normalized growth,"locus YLR268W, strain sec22, stronger effect = lower value",0.998
same,normalized growth,"locus YLR320W, strain mms22, stronger effect = lower value",0.912
same,normalized growth,"locus YLR342W, strain FKS1 (second series), stronger effect = lower value",0.936
same,normalized growth,"locus YLR342W, strain FKS1, stronger effect = lower value",0.968
same,normalized growth,"locus YLR357W, strain rsc2, stronger effect = lower value",1.12
same,normalized growth,"locus YLR370C, strain arc18, stronger effect = lower value",0.973
same,normalized growth,"locus YLR371W, strain rom2, stronger effect = lower value",1.02
same,normalized growth,"locus YLR384C, strain iki3, stronger effect = lower value",1.03
same,normalized growth,"locus YLR418C, strain cdc73, stronger effect = lower value",0.798 (active)
same,normalized growth,"locus YML016C, strain PPZ1, stronger effect = lower value",0.987
same,normalized growth,"locus YML032C, strain rad52, stronger effect = lower value",0.963
same,normalized growth,"locus YML120C, strain ndi1, stronger effect = lower value",0.971
same,normalized growth,"locus YML124C, strain tub3, stronger effect = lower value",1
same,normalized growth,"locus YMR058W, strain fet3, stronger effect = lower value",1
same,normalized growth,"locus YMR078C, strain ctf18, stronger effect = lower value",0.986
same,normalized growth,"locus YMR125W, strain sto1, stronger effect = lower value",1.01
same,normalized growth,"locus YMR129W, stronger effect = lower value",1.03
same,normalized growth,"locus YMR205C, strain PFK2, stronger effect = lower value",0.919
same,normalized growth,"locus YMR223W, strain ubp8, stronger effect = lower value",0.928
same,normalized growth,"locus YMR231W, strain pep5, stronger effect = lower value",1.01
same,normalized growth,"locus YMR307W, strain GAS1, stronger effect = lower value",0.685
same,normalized growth,"locus YNL067W, strain RPL9B, stronger effect = lower value",0.956
same,normalized growth,"locus YNL071W, strain lat1, stronger effect = lower value",0.799 (active)
same,normalized growth,"locus YNL209W, strain ssb2, stronger effect = lower value",1
same,normalized growth,"locus YNL233W, strain BNI4, stronger effect = lower value",0.868 (active)
same,normalized growth,"locus YNL248C, strain rpa49, stronger effect = lower value",1.1
same,normalized growth,"locus YNL250W, strain rad50, stronger effect = lower value",0.972
same,normalized growth,"locus YNL271C, strain bni1, stronger effect = lower value",0.991
same,normalized growth,"locus YNL298W, strain CLA4, stronger effect = lower value",0.953
same,normalized growth,"locus YNL307C, strain MCK1, stronger effect = lower value",0.907
same,normalized growth,"locus YNL322C, strain KRE1 (second series), stronger effect = lower value",1.04
same,normalized growth,"locus YNR049C, strain mso1, stronger effect = lower value",1.03
same,normalized growth,"locus YNR052C, strain pop2, stronger effect = lower value",0.944
same,normalized growth,"locus YOL006C, strain TOP1, stronger effect = lower value",0.842
same,normalized growth,"locus YOL012C, strain htz1",0.696
same,normalized growth,"locus YOL147C, strain pex11, stronger effect = lower value",0.996
same,normalized growth,"locus YOR001W, strain rrp6, stronger effect = lower value",1.02
same,normalized growth,"locus YOR061W, strain CKA2, stronger effect = lower value",1.02
same,normalized growth,"locus YOR069W, strain VPS5, stronger effect = lower value",0.973
same,normalized growth,"locus YOR070C, strain gyp1, stronger effect = lower value",0.992
same,normalized growth,"locus YOR080W, strain dia2, stronger effect = lower value",1.04
same,normalized growth,"locus YOR083W, strain WHI5, stronger effect = lower value",0.959
same,normalized growth,"locus YOR106W, strain vam3, stronger effect = lower value",0.996
same,normalized growth,"locus YOR136W, strain idh2, stronger effect = lower value",0.98
same,normalized growth,"locus YOR144C, strain elg1, stronger effect = lower value",0.993
same,normalized growth,"locus YOR184W, strain ser1, stronger effect = lower value",0.904
same,normalized growth,"locus YOR265W, strain rbl2, stronger effect = lower value",1.01
same,normalized growth,"locus YOR270C, strain vph1, stronger effect = lower value",0.871
same,normalized growth,"locus YOR290C, strain snf2, stronger effect = lower value",0.948
same,normalized growth,"locus YOR316C, strain cot1, stronger effect = lower value",0.985
same,normalized growth,"locus YPL051W, strain arl3, stronger effect = lower value",0.895 (active)
same,normalized growth,"locus YPL078C, strain atp4, stronger effect = lower value",0.95
same,normalized growth,"locus YPL106C, strain sse1, stronger effect = lower value",1.05
same,normalized growth,"locus YPL240C, strain hsp82, stronger effect = lower value",1.04
same,normalized growth,"locus YPR119W, strain clb2, stronger effect = lower value",0.995
same,normalized growth,"locus YPR141C, strain kar3, stronger effect = lower value",0.999
same,normalized growth,"locus YPR163C, strain tif3, stronger effect = lower value",0.986
same,normalized growth,"locus YPR167C, strain met16, stronger effect = lower value",0.972
same,normalized growth,"strain wtn01, stronger effect = lower value",0.989
